Measurements taken from PubChem BioAssay (EPA / NIEHS).
Inconclusive results are not listed. Where a structure was tested more than once in an assay, its records may differ in their call. Activity calls are given as the source filed them. How the source made its calls: active means hit-call score of the fitted dose curve at least 0.9, where 1 is the maximum; inconclusive means response in the unintended direction; inactive means score below 0.9.

The compounds below were run against Estrogen receptor (Homo sapiens) (UniProt P03372) (assay: ATG_ERa_TRANS: Attagene TRANS-FACTORIAL HepG2 Assay for human Estrogen Receptor alpha (ERa) (AID 2282970)). Settings: HepG2 Attagene TRANS ERa GAL4 reporter, mRNA.
Chain of Estrogen receptor (Homo sapiens) (P03372 whole entry, looked up, the tested form may be a part): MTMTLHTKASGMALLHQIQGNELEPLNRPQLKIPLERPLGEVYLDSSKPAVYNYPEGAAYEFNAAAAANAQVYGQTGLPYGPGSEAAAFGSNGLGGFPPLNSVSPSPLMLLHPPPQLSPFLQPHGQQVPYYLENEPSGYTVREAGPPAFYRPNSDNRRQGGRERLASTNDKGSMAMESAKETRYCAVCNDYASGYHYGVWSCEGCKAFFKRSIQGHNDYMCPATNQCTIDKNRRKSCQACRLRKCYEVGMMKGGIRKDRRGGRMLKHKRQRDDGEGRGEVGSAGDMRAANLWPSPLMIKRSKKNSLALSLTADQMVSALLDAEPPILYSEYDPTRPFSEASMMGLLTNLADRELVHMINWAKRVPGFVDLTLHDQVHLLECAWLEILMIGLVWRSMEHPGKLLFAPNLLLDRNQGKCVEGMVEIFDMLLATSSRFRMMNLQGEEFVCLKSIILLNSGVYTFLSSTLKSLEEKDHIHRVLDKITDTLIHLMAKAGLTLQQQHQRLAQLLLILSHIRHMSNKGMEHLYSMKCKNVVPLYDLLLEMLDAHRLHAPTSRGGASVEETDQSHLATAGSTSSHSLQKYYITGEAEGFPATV
Description: ATG_TRANS is a cell-based, multiplexed-readout assay that uses HepG2, a human liver cell line, with measurements taken at 24 hours after chemical dosing in a 24-well plate.ATG_ERa_TRANS is one of 30 assay component(s) measured or calculated from the ATG_TRANS assay. It is designed to make measurements of mRNA induction, a form of inducible reporter, as detected with fluorescence intensity signals by Reverse transcription polymerase chain reaction (RT-PCR) and Capillary electrophoresis technology.Data from the assay component ATG_ERa_TRANS was analyzed into 1 assay endpoint. This assay endpoint, ATG_ERa_TRANS, was analyzed in the positive analysis fitting direction relative to DMSO as the negative control and baseline of activity. Using a type of inducible reporter, measures of mRNA for gain-of-signal activity can be used to understand the reporter gene at the transcription factor-level as they relate to the gene ESR1. Furthermore, this assay endpoint can be referred to as a primary readout, because this assay has produced multiple assay endpoints where this one serves a reporter gene function. To generalize the intended target to other relatable targets, this assay endpoint is annotated to the nuclear receptor intended target family, where the subfamily is steroidal.
Human liver HepG2 cells are transiently transfected with multiple reporter transcription units (MRTUs) in 6-well plates using FuGene 6 reagent (Roche; 3 ml FuGene/1 mg DNA). The MRTU constructs are regulated by a cis-regulating element (promoter). […] A major difference between the CIS and TRANS system is that in CIS activities of endogenous TFs are measured, whereas the TRANS assay evaluates changes in activities of exogenous, chimeric NR-Gal4 proteins. […] At the end of 24 hour incubation, total RNA was isolated using TriZol reagent (Invitrogen). The isolated RNA is then reverse-transcribed using oligo(dT) primer and Mo-MLV reverse transcriptase (Invitrogen) with DNAse I (Ambion) treatment for 30 min. The one-tenth of the produced cDNA was amplified by PCR using Taq DNA polymerase (Invitrogen) and two reporter sequence-specific primers. The PCR products were fluorescently labeled by primer extension with 6-arboxyfluorescein (6-FAM) 5'-labeled reporter sequence-specific primer (2 min at 95 C, 20 s at 68 C and 10 min at 72 C) and these products were digested with 5U of HpaI (New England Biolabs) for 2h at 37 C. […] The raw capillary electrophoresis data was processed using Attagraph software (Attagene).

Structure (SMILES) | outcome | AC50
CN(C)C(=O)C1(N2CCCCC2)CCN(CC[C@@]2(c3ccc(Cl)c(Cl)c3)CN(C(=O)c3ccccc3)CCO2)CC1 | inactive | 
Clc1cc(Cl)c2c(c1)N=C1CCCCCN1C2 | inactive | 
CC(C)(O)c1ccc(CNC(=O)c2cccnc2Oc2ccc3nonc3c2)cc1 | inactive | 
O=C(O)c1ccccc1-n1cc(C(=O)O)c(=O)c2cc(Nc3c(F)cc(F)cc3Cl)c(Cl)cc21 | inactive | 
Cc1cccc2ccccc12 | inactive | 
CC(=O)N1CCN(c2ccc(OC[C@H]3CO[C@](Cn4ccnc4)(c4ccc(Cl)cc4Cl)O3)cc2)CC1 | inactive | 
O=C(O)Cn1c(=O)n(Cc2ccc(Br)cc2F)c(=O)c2ccc(Cl)cc21 | inactive | 
CCCCCCCCOC(=O)c1cc(O)c(O)c(O)c1 |  | 20 µM (active)
COc1ccc2cc(S(=O)(=O)N[C@H](CC(=O)N[C@H](Cc3ccc(CN4[C@H](C)CCC[C@@H]4C)cc3)C(=O)N(C)C(C)C)c3ccc4c(c3)OCO4)ccc2c1 |  | 11 µM (active)
c1ccc2ccccc2c1 | inactive | 59 µM (active)
O=C(O)c1ccccc1C(=O)OCc1ccccc1 | inactive | 
CCCC(=O)OCCC(C)C | inactive | 
CC[C@@H]1C[C@H](N(Cc2cc(C(F)(F)F)cc(C(F)(F)F)c2)C(C)=O)c2cc(C(F)(F)F)ccc2N1C(=O)OC(C)C |  | 100 µM (active)
CCCCCCCCCCCCO | inactive | 
CC1=CC(=O)/C(=C(/C)O)C(=O)O1 | inactive | 
CN(C[C@@H](CC[N+]12CCC(C3CCCCC3)(CC1)CC2)c1ccc(Cl)c(Cl)c1)C(=O)c1cc(C(F)(F)F)cc(C(F)(F)F)c1 | inactive | 
CCN(Cc1cccc(S(=O)(=O)O)c1)c1ccc(C(=C2C=CC(=[N+](CC)Cc3cccc(S(=O)(=O)O)c3)C=C2)c2ccccc2S(=O)(=O)[O-])cc1 | inactive | 
CCCCCCCCCCCO | inactive | 
O=C(OCCCCCCOC(=O)c1ccccc1)c1ccccc1 | inactive | 
COc1cccc([C@H](O)C2CCN(CCc3ccc(F)cc3)CC2)c1OC | inactive | 

Structure (SMILES) | outcome | AC50
CCCCCCCCOc1ccc(C(=O)c2ccccc2)c(O)c1 | inactive | 
OC12N=C(c3ccccc3)SC1Cc1cc(Cl)ccc12 (stereo not given) |  | 3.97 µM (active)
O=C=NCCCCCCN=C=O | inactive | 
CC(C)(C)c1cc(/C=C2\SC(N)=NC2=O)cc(C(C)(C)C)c1O | inactive | 
O=c1ccc2ccccc2o1 | inactive | 
Cc1cc(F)ccc1-c1cc(N2CC[C@@H](O)[C@H]2CO)ncc1N(C)C(=O)C(C)(C)c1cc(C(F)(F)F)cc(C(F)(F)F)c1 | inactive | 
O=CCCCC=O | inactive | 
OCCO | inactive | 
NCc1cccc(C2CCN(C(=O)c3ccc(C#Cc4ccccc4F)o3)CC2)c1 |  | 9.53 µM (active)
CCOC(=O)O[C@H](C)OC(=O)c1ccc2c(c1)cc(C(=O)NC1CCN(C(C)C)CC1)n2Cc1cc(-c2ccc(Cl)s2)on1 | inactive | 
CC[C@H](NC(=O)c1cc(F)ccc1NS(=O)(=O)c1cccc2cccnc12)c1ccccc1 | inactive | 
CC(C)(C)c1csc(-c2cc3cc(OCc4ccccc4CC(=O)O)ccc3o2)n1 | inactive | 
O=c1[nH]sc2ccccc12 | inactive | 
CCN(CC)C(=O)c1cc(S(=O)(=O)Cc2ccccc2)c(N2CCC(c3ccccc3)CC2)cc1N(CC)CCN(C)C | inactive | 
CCCCCc1ccc(N)cc1 |  | 12.2 µM (active) [middle of 4 runs]
CCCOC(=O)c1cc(O)c(O)c(O)c1 |  | 14.5 µM (active)
COc1cc(C(=O)NC2CCN(C)CC2)ccc1Nc1ncc2c(n1)N(C1CCCC1)CC(F)(F)C(=O)N2C | inactive | 
Cc1c2ccccc2c(C)c2c1ccc1ccccc12 |  | 11.4 µM (active)
Clc1ccccc1C(c1ccccc1)(c1ccccc1)n1ccnc1 | inactive | 
